Our source for the growth values is PubChem BioAssay (NCI).

The panel holds about 83,000 compounds, 20% with a hit somewhere; the sample as a whole holds those more often.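 Interpretation: 100, growth as untreated; towards 0, rising growth inhibition; 0, no net growth; 0 to -100, cell death. Compounds scoring below 10 were considered active.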 Values without a mark were called inactive. Active and inactive are the calls of the source.

The test system of one assay is MOLT-4 leukemia. Put plainly: NCI-60 one-dose screen, 48 h (100 = growth as untreated, 0 = no growth, -100 = all killed). The note with it: 10 µM unless noted.
As to `CC/C=C\C/C=C\C[C@H]1C/C=C2/C(=O)C=C[C@@H]2C/C=C\CCC(=O)O1`, the growth is 2.83% (active).

For the compound `COc1ccc(CN2c3ccccc3Sc3ccccc32)cc1O`, the growth was 18.4%.

As to `CCOc1ccc(-n2nc(C(=O)Nc3cc(OC)c(OC)c(OC)c3)nc2-c2cc(OC)c(OC)c(OC)c2)cc1`, the growth was 67.5%.

Turning to `CC/C=C\C[C@H]1C/C=C2/C(=O)C=C[C@H]2C/C=C\CCCC(=O)O1`, the growth was 14.3%.

Another assay deals with SR leukemia. The assay is described as above. As to conditions: 10 µM unless noted.
For the compound `COc1cc2c(cc1O)CC[C@@H]1[C@@H]2CC[C@]2(C)[C@@H](NCCN(C)C)CC[C@@H]12`, the growth was -67.2% (active).

For `COc1cccc2c1C(=O)c1c(O)c3c(c(O)c1C2=O)C[C@](O)(C(=O)CO)C[C@H]3O[C@@H]1C[C@@H](NC(=O)CCCN(C)C2(c3ccc(F)cc3)CC3CCC2C3)[C@H](O)[C@@H](C)O1` (some centres not stated), the growth was -60.2% (active).

On to `O=c1cc(CSc2nnc(SCc3cc(=O)oc4c3ccc3ccccc34)o2)c2ccc3ccccc3c2o1`, for which the growth was 91.7%.

`COc1cc2c(cc1O)CC[C@@H]1[C@@H]2CC[C@]2(C)[C@@H](OCCN(C)C)CC[C@@H]12`: the growth was -11.6% (active).

For the compound `COc1ccc(-c2nnc(SCC(=O)c3ccc(Cl)cc3)o2)cc1`, the growth was 105%.

Take `NC(=NCCCOc1ccc(Cl)cc1)Nc1ccc(C(F)(F)F)cc1`: the growth is -23.7% (active).

As to `CCCCC[C@H]1C/C=C2/C(=O)C=C[C@@H]2C/C=C\CCCC(=O)O1`, the growth was -3.55% (active).

Consider `CNC(=O)c1cc(Oc2ccc(NC(=O)Nc3ccc(Cl)c(OC(F)(F)F)c3)c(F)c2)ccn1`, for which the growth is 30%.
